Beta2AR agonist: activates human beta-2 adrenergic receptor causing internalization; P07550; Am2.2-beta2AR cells, FAP receptor internalization, flow cytometry; response, % (test concentration not listed); hit rate 0.43% among 340,000; AID 504454;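 active = response above a set limit, near 3 SD of response in nonfluorescent compounds, cut at about 42% in these data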
Target sequence (P07550 whole entry, looked up): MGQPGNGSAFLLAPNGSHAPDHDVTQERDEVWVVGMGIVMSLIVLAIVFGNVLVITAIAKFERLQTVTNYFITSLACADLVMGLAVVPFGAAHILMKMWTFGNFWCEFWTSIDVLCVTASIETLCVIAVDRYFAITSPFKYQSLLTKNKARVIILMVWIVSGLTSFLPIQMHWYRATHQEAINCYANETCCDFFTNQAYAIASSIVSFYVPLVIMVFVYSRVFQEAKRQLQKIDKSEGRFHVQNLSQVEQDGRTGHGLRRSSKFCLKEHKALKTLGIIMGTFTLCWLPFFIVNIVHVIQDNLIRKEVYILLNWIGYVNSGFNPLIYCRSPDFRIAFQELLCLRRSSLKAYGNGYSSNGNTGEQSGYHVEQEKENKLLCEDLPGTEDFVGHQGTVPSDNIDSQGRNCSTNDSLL
A1 inh: inhibitors of the anti-apoptotic protein A1, read as caspase activation. MEF A1-2A-BIM cells, Caspase-Glo 3/7 luminescence, 3 h; percent of clofoctol response, vehicle zero. caspase activation, % (test concentration not listed). hit rate 0.066% among 330,000;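 active = over half of replicate activation scores above 10%, or exactly half above 10 with the replicate mean above 10; inconclusive = replicate mean below 10 yet half the replicates above 10; inactive = over half of replicates below 10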
dFosB act-1: mouse delta FosB homodimer activation; hit rate 0.99% among 340,000; purified delta FosB, TAMRA-CDK5 oligo fluorescence polarization; percent of positive-control signal above neutral wells; activation, % at 25 µM;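 active = mean activation above about 17%, with every replicate also reaching it, limit read from the data, passing the limit was not always enough; inconclusive = only one of the two conditions met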
Dyrk1A ADPGlo: blocks rat Dyrk1A kinase activity; Q63470; ADP-Glo luminescence, NFATc1 peptide; inhibition, % at 12.5 µM; hit rate 0.43% among 310,000; AID 504441; in the data active = inhibition above about 50%;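 also: plate controls were vehicle with enzyme for no effect and no enzyme for full effect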
dFosB act-2: activators of mouse delta FosB homodimer DNA binding. shares compounds with dFosB act-1. purified delta FosB, TAMRA-CDK5 oligo fluorescence polarization; normalised: neutral wells 0, positive control 100. activation, % at 24.9 µM. 2,400 tested, under 10 active. AID 588690;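 active = highest replicate activation at or above 34% and every replicate reaching that threshold; inconclusive = meets only one of the two criteria; inactive = meets neither criterion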;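 also: higher polarization means more probe DNA bound by delta FosB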
An asterisk follows results filed as active; ? = inconclusive; . = no result given. In the library only some 1.6% were active in any assay of this set; here they are far more common.

SMILES	Beta2AR agonist	A1 inh	dFosB act-1	Dyrk1A ADPGlo	dFosB act-2
CCCCn1c(CN2C(=O)c3ccccc3C2=O)nc2ccccc2c1=O	-1	0	30*	-6	0
COc1ccc(CCNc2ccc(C(CC(N)=O)NC(=O)c3ccccc3)cc2[N+](=O)[O-])cc1 (stereo not drawn)	-1	-1	32*	3	-2
O=C(OCc1ccccc1C(F)(F)F)c1ccc(Br)c(S(=O)(=O)N2CCOCC2)c1	7	.	-6	.	.
O=[N+]([O-])c1ccc(O)c2ncccc12	0	-1	0	0	.
COc1ccc(NC(=O)Nc2cccc3c2O[C@H](CN(C)C(=O)Nc2c(C)noc2C)[C@@H](C)CN([C@H](C)CO)C3=O)cc1	-1	1	-7	14	.
O=C(Cn1cnc2c(oc3ccccc32)c1=O)NCCc1ccccc1	-8	-1	61*	-1	-3
COC(=O)c1ccc(NC(=O)CN2C(=O)NC3(CCC(C)CC3)C2=O)cc1 (stereo not drawn)	-5	0	18*	.	3
Cc1ccc2nc(-c3cccnc3SCC(=O)N3c4ccccc4CC3C)[nH]c2c1 (stereo not drawn)	3	-7	29*	-22	2
O=C(Cn1nnc(-c2ccccc2)n1)NCc1ccco1	-3	0	10	-5	.
Cc1cc(C)cc(NC(=O)Cn2nnc(C(=O)NCc3ccccc3Cl)c2N)c1	3	1	41*	4	0
COc1cc(OC)c2nc(C)c3c(c2c1)N(c1ccc(O)cc1)CC3	-3	-1	47*	-6	6
Cc1cc(C)cc(NC(=O)Cn2nnc(C(=O)NCc3ccc(F)cc3)c2N)c1	8	2	58*	0	3
Cc1ccc(NC(=O)Nc2nc3ccccc3s2)cc1NC(=O)Nc1nc2ccccc2s1	14	2	32*	-2	1
NC(=O)c1ccc(NC(=O)COC(=O)c2ccc3c(c2)OCO3)cc1	3	0	24*	.	-2
COc1ccc(-c2nnn(CC(=O)NCc3cccs3)n2)cc1OC	3	0	30*	-3	-2
CN(CCc1ccccc1)C(=O)c1cc(COc2ccc(F)cc2Cl)on1	-9	.	-21	3	.
Clc1ccccc1OCc1nn2c(-c3ccncc3)nnc2s1	-2	1	-4	7	.
N#Cc1c(=O)c2nc(NCc3ccccc3)ncc2n2ccccc12	-7	-1	-6	4	.
CC(C)(C)NC(=O)CN(C(=O)Cn1nnc(-c2ccc(Cl)cc2)n1)C1CCN(Cc2ccccc2)CC1	7	1	26*	1	-1
COc1ccc(/C=C(\NC(=O)c2cccs2)C(=O)NN)cc1OC	11	1	-6	1	.
CN1OC[C@@H]2CN(Cc3ccccc3)[C@H](c3cccc(Oc4ccccc4)c3)C[C@@H]21	7	.	-2	.	.
COc1cccc(OCCNC(=O)Nc2cc(F)c(F)cc2Cl)c1	-4	0	74*	-6	-1
Cc1nn(C)c(C)c1NC(=O)CSc1nc(-c2ccccc2Cl)nc2c1cnn2-c1ccccc1	5	0	122*	-7	6
O=C1CN(S(=O)(=O)c2cc(Br)ccc2Br)CCN1	-2	1	-5	0	.
COc1ccc(Cl)cc1NC(=O)NCc1ccc2c(c1)OCO2	4	1	62*	-4	5
SMILES	Beta2AR agonist	A1 inh	dFosB act-1	Dyrk1A ADPGlo	dFosB act-2
CCOc1cc(CNCc2ccccn2)cc(Cl)c1OC	-3	2	-6	-1	.
O=C(Nc1nnc(Cc2ccccc2)s1)c1ccco1	-15	0	-5	-6	.
COc1ccc2nc(NC(=O)c3ccc(F)cc3)sc2c1	3	-6	14	1	.
Nc1c(C(=O)Nc2ccccc2Cl)nnn1-c1ccc2c(c1)OCCO2	-1	0	43*	-7	4
COc1cc(-c2cc(C(=O)Nc3cc(S(=O)(=O)N4CCOCC4)ccc3O)c3ccccc3n2)cc(OC)c1OC	5	0	3	-1	.
COc1ccc(-c2cc(C(=O)Nc3ccccc3N3CCOCC3)c3ccccc3n2)cc1OC	-3	0	27*	-5	-1
O=C(Cc1ccccc1)NNC1CC(=O)N(c2ccc(Cl)cc2)C1=O (stereo not drawn)	8	0	-1	3	.
COc1ccc(/C=C2\SC(=S)N(CCCC(=O)NNC(=O)c3ccccc3O)C2=O)cc1	1	-1	45*	-4	.
Cc1ccc(-n2c(SCC(=O)Nc3cc(C)on3)nc3c([nH]c4ccccc43)c2=O)cc1	1	0	26*	-1	3
C/C(=N\Nc1nc2ccccc2[nH]1)c1ccc([N+](=O)[O-])cc1	-8	-2	21*	1	2
Cc1ccc(S(=O)(=O)N2CCC(C(=O)N[C@H](C(=O)NCc3ccco3)C(C)C)CC2)cc1	-9	1	18*	-1	-7
O=C(NNC(=O)c1sc2ccccc2c1Cl)Nc1ccc(Cl)cc1	1	0	19*	7	1
CN=c1scc(C)n1/N=C/c1cc(Br)c(O)c(OC)c1	-2	0	-10	5	.
COc1ccc(-c2cc(C(=O)Nc3nc4ccccc4s3)c3ccccc3n2)cc1OC	5	-1	65*	-5	?
CC(=O)N1c2ccc(S(=O)(=O)NCC3CCC(C(=O)N4CCC(C)CC4)CC3)cc2CC1C (stereo not drawn)	-5	-1	-5	5	.
NC(=O)CC(NC(=O)c1ccc(Br)cc1)c1ccc(NC2CCCCCC2)c([N+](=O)[O-])c1 (stereo not drawn)	-2	0	-9	28	.
O=C(NC1CCCCC1)C(c1ccc(F)cc1)N(Cc1cccs1)C(=O)CN1C(=O)c2ccccc2S1(=O)=O (stereo not drawn)	-3	1	29*	4	0
O=C(CNC(=O)c1ccc(-c2ccccc2)cc1)Nc1ccc(S(=O)(=O)Nc2ncccn2)cc1	14	0	25*	-4	4
COc1cccc(C(=O)NC(=S)Nc2ccc3[nH]c(=O)[nH]c3c2)c1	-3	0	3	3	.
COc1ccc(C(=O)Nc2nc3ccc4nc(C)sc4c3s2)cc1	19	0	23*	17	3
CN(Cc1cc([N+](=O)[O-])c2cccnc2c1O)C1CCCCC1	.	-1	.	.	.
COc1ccc(-c2ccc3c(N)c(C(=O)c4ccc(OC)c(OC)c4)sc3n2)cc1	31	0	30*	-1	9
CCc1ccc(-c2nc(SCC(=O)c3c(N)n(C4CC4)c(=O)[nH]c3=O)n[nH]2)cc1	14	0	42*	.	.
CNC(=O)c1nnsc1S(=O)c1ccc(Cl)cc1 (stereo not drawn)	2	.	-4	-3	.
Cc1ccccc1CN(CC1CCC(C(=O)O)CC1)C(=S)Nc1ccccc1F (stereo not drawn)	2	0	2	-6	.
COC(=O)c1ccc(NC(=O)CNC(=O)c2sc3ccccc3c2Cl)cc1	-4	-2	53*	2	3
O=C1Nc2ccc(C(=O)O)c(O)c2C1=O	0	.	-7	.	.
